Laboratory results from PMC12529666, “Dysregulation of AGO2-miRNA dynamics underlies the AGO2-associated Lessel–Kreienkamp syndrome”.

B1: ACGTCCCA (ssRNA)
RNA 1: GAGUUCUACAGUCCGACGAUCCCAACACGUCCCACACCUGGAAUUCUCGGGUGCCAA
RNA 2: UGGAGUGUGACAAUGGUGUUUG
DNA 1: GATCGTCGGACTGTAGAACTC
DNA 2: TTGGCACCCGAGAATTCCA
modifications: constant regions annealed to DNA blockers; guide miR-122 5' phosphate
B2: ACACCCCG (ssRNA)
RNA 1: GAGUUCUACAGUCCGACGAUCCCAACACACCCCGCACCUGGAAUUCUCGGGUGCCAA
RNA 2: UGGAGUGUGACAAUGGUGUUUG
DNA 1: GATCGTCGGACTGTAGAACTC
DNA 2: TTGGCACCCGAGAATTCCA
modifications: constant regions annealed to DNA blockers; guide miR-122 5' phosphate
B3: ACACCTTA (ssRNA)
RNA 1: GAGUUCUACAGUCCGACGAUCCCAACACACCUUACACCUGGAAUUCUCGGGUGCCAA
RNA 2: UGGAGUGUGACAAUGGUGUUUG
DNA 1: GATCGTCGGACTGTAGAACTC
DNA 2: TTGGCACCCGAGAATTCCA
modifications: constant regions annealed to DNA blockers; guide miR-122 5' phosphate
B4: GCACCCCG (ssRNA)
RNA 1: GAGUUCUACAGUCCGACGAUCCCAACGCACCCCGCACCUGGAAUUCUCGGGUGCCAA
RNA 2: UGGAGUGUGACAAUGGUGUUUG
DNA 1: GATCGTCGGACTGTAGAACTC
DNA 2: TTGGCACCCGAGAATTCCA
modifications: constant regions annealed to DNA blockers; guide miR-122 5' phosphate
B5: GCGCTCCA (ssRNA)
RNA 1: GAGUUCUACAGUCCGACGAUCCCAACGCGCUCCACACCUGGAAUUCUCGGGUGCCAA
RNA 2: UGGAGUGUGACAAUGGUGUUUG
DNA 1: GATCGTCGGACTGTAGAACTC
DNA 2: TTGGCACCCGAGAATTCCA
modifications: constant regions annealed to DNA blockers; guide miR-122 5' phosphate
B6: GTGTCCCA (ssRNA)
RNA 1: GAGUUCUACAGUCCGACGAUCCCAACGUGUCCCACACCUGGAAUUCUCGGGUGCCAA
RNA 2: UGGAGUGUGACAAUGGUGUUUG
DNA 1: GATCGTCGGACTGTAGAACTC
DNA 2: TTGGCACCCGAGAATTCCA
modifications: constant regions annealed to DNA blockers; guide miR-122 5' phosphate
B7: GCGTTTCA (ssRNA)
RNA 1: GAGUUCUACAGUCCGACGAUCCCAACGCGUUUCACACCUGGAAUUCUCGGGUGCCAA
RNA 2: UGGAGUGUGACAAUGGUGUUUG
DNA 1: GATCGTCGGACTGTAGAACTC
DNA 2: TTGGCACCCGAGAATTCCA
modifications: constant regions annealed to DNA blockers; guide miR-122 5' phosphate
B8: GCGTCCCA (ssRNA)
RNA 1: GAGUUCUACAGUCCGACGAUCCCAACGCGUCCCACACCUGGAAUUCUCGGGUGCCAA
RNA 2: UGGAGUGUGACAAUGGUGUUUG
DNA 1: GATCGTCGGACTGTAGAACTC
DNA 2: TTGGCACCCGAGAATTCCA
modifications: constant regions annealed to DNA blockers; guide miR-122 5' phosphate
B9: GCGCCTTA (ssRNA)
RNA 1: GAGUUCUACAGUCCGACGAUCCCAACGCGCCUUACACCUGGAAUUCUCGGGUGCCAA
RNA 2: UGGAGUGUGACAAUGGUGUUUG
DNA 1: GATCGTCGGACTGTAGAACTC
DNA 2: TTGGCACCCGAGAATTCCA
modifications: constant regions annealed to DNA blockers; guide miR-122 5' phosphate
B10: GCGCTCCG (ssRNA)
RNA 1: GAGUUCUACAGUCCGACGAUCCCAACGCGCUCCGCACCUGGAAUUCUCGGGUGCCAA
RNA 2: UGGAGUGUGACAAUGGUGUUUG
DNA 1: GATCGTCGGACTGTAGAACTC
DNA 2: TTGGCACCCGAGAATTCCA
modifications: constant regions annealed to DNA blockers; guide miR-122 5' phosphate
B11: GCACCTTA (ssRNA)
RNA 1: GAGUUCUACAGUCCGACGAUCCCAACGCACCUUACACCUGGAAUUCUCGGGUGCCAA
RNA 2: UGGAGUGUGACAAUGGUGUUUG
DNA 1: GATCGTCGGACTGTAGAACTC
DNA 2: TTGGCACCCGAGAATTCCA
modifications: constant regions annealed to DNA blockers; guide miR-122 5' phosphate
B12: GCGCCTCA (ssRNA)
RNA 1: GAGUUCUACAGUCCGACGAUCCCAACGCGCCUCACACCUGGAAUUCUCGGGUGCCAA
RNA 2: UGGAGUGUGACAAUGGUGUUUG
DNA 1: GATCGTCGGACTGTAGAACTC
DNA 2: TTGGCACCCGAGAATTCCA
modifications: constant regions annealed to DNA blockers; guide miR-122 5' phosphate
B13: ATATTCCA (ssRNA)
RNA 1: GAGUUCUACAGUCCGACGAUCCCAACAUAUUCCACACCUGGAAUUCUCGGGUGCCAA
RNA 2: UGGAGUGUGACAAUGGUGUUUG
DNA 1: GATCGTCGGACTGTAGAACTC
DNA 2: TTGGCACCCGAGAATTCCA
modifications: constant regions annealed to DNA blockers; guide miR-122 5' phosphate
B14: ACATTTTA (ssRNA)
RNA 1: GAGUUCUACAGUCCGACGAUCCCAACACAUUUUACACCUGGAAUUCUCGGGUGCCAA
RNA 2: UGGAGUGUGACAAUGGUGUUUG
DNA 1: GATCGTCGGACTGTAGAACTC
DNA 2: TTGGCACCCGAGAATTCCA
modifications: constant regions annealed to DNA blockers; guide miR-122 5' phosphate
B15: GTACCTCA (ssRNA)
RNA 1: GAGUUCUACAGUCCGACGAUCCCAACGUACCUCACACCUGGAAUUCUCGGGUGCCAA
RNA 2: UGGAGUGUGACAAUGGUGUUUG
DNA 1: GATCGTCGGACTGTAGAACTC
DNA 2: TTGGCACCCGAGAATTCCA
modifications: constant regions annealed to DNA blockers; guide miR-122 5' phosphate
B16: GTGCCTTA (ssRNA)
RNA 1: GAGUUCUACAGUCCGACGAUCCCAACGUGCCUUACACCUGGAAUUCUCGGGUGCCAA
RNA 2: UGGAGUGUGACAAUGGUGUUUG
DNA 1: GATCGTCGGACTGTAGAACTC
DNA 2: TTGGCACCCGAGAATTCCA
modifications: constant regions annealed to DNA blockers; guide miR-122 5' phosphate
B17: ACGTTCCA (ssRNA)
RNA 1: GAGUUCUACAGUCCGACGAUCCCAACACGUUCCACACCUGGAAUUCUCGGGUGCCAA
RNA 2: UGGAGUGUGACAAUGGUGUUUG
DNA 1: GATCGTCGGACTGTAGAACTC
DNA 2: TTGGCACCCGAGAATTCCA
modifications: constant regions annealed to DNA blockers; guide miR-122 5' phosphate
B18: GTGCTTCG (ssRNA)
RNA 1: GAGUUCUACAGUCCGACGAUCCCAACGUGCUUCGCACCUGGAAUUCUCGGGUGCCAA
RNA 2: UGGAGUGUGACAAUGGUGUUUG
DNA 1: GATCGTCGGACTGTAGAACTC
DNA 2: TTGGCACCCGAGAATTCCA
modifications: constant regions annealed to DNA blockers; guide miR-122 5' phosphate
B19: ATGTCTTA (ssRNA)
RNA 1: GAGUUCUACAGUCCGACGAUCCCAACAUGUCUUACACCUGGAAUUCUCGGGUGCCAA
RNA 2: UGGAGUGUGACAAUGGUGUUUG
DNA 1: GATCGTCGGACTGTAGAACTC
DNA 2: TTGGCACCCGAGAATTCCA
modifications: constant regions annealed to DNA blockers; guide miR-122 5' phosphate

target: AGO2 WT (phosphosite mutant background) (Homo sapiens, UniProt Q9UKV8 1-859, S387D;S824A;S828D;S831D;S834A); test: RNA Bind-n-Seq (nitrocellulose filter binding and sequencing); miR-122 guide loaded in AGO2; 60 min incubation; 30 mM Tris pH 8.0, 100 mM potassium acetate, 2 mM magnesium acetate, 0.5 mM TCEP, 0.005% NP-40, 0.01 mg/ml yeast tRNA; 3 nM AGO2-miR-122, 100 nM RNA library; 60; high values mean tight binding; settings: protein: recombinant; tags: His6 (N-terminal, pFastBac HTA)
Outline: (§1)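 Fold enrichment is each target's read fraction divided by its read fraction in the input library. Sf9 insect cells expressed His-tagged AGO2 from baculovirus; the protein was loaded with a synthetic guide RNA and purified by Ni-NTA and a biotinylated capture oligo. The bound RNA was extracted, reverse-transcribed, barcode-amplified and sequenced on Illumina.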

AGO2 WT (phosphosite mutant background), sequence (Q9UKV8 whole entry S387D/S824A/S828D/S831D/S834A): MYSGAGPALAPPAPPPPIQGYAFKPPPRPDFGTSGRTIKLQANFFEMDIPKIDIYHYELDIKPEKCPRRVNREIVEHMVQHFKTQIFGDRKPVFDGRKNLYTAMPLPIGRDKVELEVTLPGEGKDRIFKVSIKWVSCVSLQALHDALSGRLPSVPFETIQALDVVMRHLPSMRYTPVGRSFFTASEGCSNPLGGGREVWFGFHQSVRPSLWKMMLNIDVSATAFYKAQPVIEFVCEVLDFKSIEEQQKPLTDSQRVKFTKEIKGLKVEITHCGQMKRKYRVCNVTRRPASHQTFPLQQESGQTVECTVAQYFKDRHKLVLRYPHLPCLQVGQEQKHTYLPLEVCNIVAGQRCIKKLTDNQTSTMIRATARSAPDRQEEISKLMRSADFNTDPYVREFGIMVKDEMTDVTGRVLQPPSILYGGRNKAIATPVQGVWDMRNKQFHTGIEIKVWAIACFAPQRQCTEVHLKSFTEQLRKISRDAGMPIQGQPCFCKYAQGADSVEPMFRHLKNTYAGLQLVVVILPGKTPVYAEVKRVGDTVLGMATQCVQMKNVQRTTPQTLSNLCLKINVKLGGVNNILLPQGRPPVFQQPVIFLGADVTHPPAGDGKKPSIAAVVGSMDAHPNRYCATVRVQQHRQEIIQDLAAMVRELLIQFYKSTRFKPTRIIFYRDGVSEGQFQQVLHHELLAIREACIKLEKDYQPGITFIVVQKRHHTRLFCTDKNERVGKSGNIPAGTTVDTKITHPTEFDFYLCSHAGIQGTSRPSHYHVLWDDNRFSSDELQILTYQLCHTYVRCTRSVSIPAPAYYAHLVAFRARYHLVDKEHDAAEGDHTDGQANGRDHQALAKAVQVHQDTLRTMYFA

Binder | binding signal
B1 | 0.127 fold enrichment over input
B2 | 0.152 fold enrichment over input
B3 | 0.164 fold enrichment over input
B4 | 0.129 fold enrichment over input
B5 | 1.63 fold enrichment over input
B6 | 0.125 fold enrichment over input
B7 | 0.125 fold enrichment over input
B8 | 0.126 fold enrichment over input
B9 | 0.125 fold enrichment over input
B10 | 1.39 fold enrichment over input
B11 | 0.132 fold enrichment over input
B12 | 0.131 fold enrichment over input
B13 | 0.121 fold enrichment over input
B14 | 0.122 fold enrichment over input
B15 | 0.149 fold enrichment over input
B16 | 0.126 fold enrichment over input
B17 | 0.137 fold enrichment over input
B18 | 0.127 fold enrichment over input
B19 | 0.142 fold enrichment over input

target: AGO2 L192P (Homo sapiens, UniProt Q9UKV8 1-859, L192P;S387D;S824A;S828D;S831D;S834A); test: as above; settings: protein: recombinant; tags: His6 (N-terminal, pFastBac HTA)
Outline: as §1

AGO2 L192P, sequence (Q9UKV8 whole entry L192P/S387D/S824A/S828D/S831D/S834A): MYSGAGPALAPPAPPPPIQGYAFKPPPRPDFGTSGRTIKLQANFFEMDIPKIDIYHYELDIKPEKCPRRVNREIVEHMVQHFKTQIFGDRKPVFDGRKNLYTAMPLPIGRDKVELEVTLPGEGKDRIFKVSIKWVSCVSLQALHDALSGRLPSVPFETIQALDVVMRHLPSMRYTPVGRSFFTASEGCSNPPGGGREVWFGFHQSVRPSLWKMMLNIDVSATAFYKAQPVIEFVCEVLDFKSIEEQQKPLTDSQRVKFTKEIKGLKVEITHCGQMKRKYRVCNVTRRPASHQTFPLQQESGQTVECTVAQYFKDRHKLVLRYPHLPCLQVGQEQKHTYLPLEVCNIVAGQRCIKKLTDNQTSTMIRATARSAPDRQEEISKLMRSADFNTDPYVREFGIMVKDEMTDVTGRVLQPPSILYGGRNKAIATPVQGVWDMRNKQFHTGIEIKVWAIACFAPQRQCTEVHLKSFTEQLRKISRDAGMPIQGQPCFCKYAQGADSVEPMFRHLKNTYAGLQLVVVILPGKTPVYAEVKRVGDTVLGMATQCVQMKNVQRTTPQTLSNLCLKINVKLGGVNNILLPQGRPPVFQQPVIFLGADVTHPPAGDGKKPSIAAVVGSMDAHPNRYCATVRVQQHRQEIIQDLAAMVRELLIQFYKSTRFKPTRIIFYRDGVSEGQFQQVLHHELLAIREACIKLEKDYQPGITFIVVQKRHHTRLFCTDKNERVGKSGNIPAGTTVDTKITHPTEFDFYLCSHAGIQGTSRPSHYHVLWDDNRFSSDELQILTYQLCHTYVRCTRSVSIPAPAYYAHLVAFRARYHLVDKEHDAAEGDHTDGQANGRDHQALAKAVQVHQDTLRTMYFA

Binder | binding signal
B1 | 0.569 fold enrichment over input
B2 | 0.517 fold enrichment over input
B3 | 0.755 fold enrichment over input
B4 | 0.455 fold enrichment over input
B5 | 3.25 fold enrichment over input
B6 | 0.479 fold enrichment over input
B7 | 0.513 fold enrichment over input
B8 | 0.51 fold enrichment over input
B9 | 0.5 fold enrichment over input
B10 | 3.09 fold enrichment over input
B11 | 0.59 fold enrichment over input
B12 | 0.523 fold enrichment over input
B13 | 0.564 fold enrichment over input
B14 | 0.534 fold enrichment over input
B15 | 0.573 fold enrichment over input
B16 | 0.555 fold enrichment over input
B17 | 0.603 fold enrichment over input
B18 | 0.455 fold enrichment over input
B19 | 0.569 fold enrichment over input

target: AGO2 A367P (Homo sapiens, UniProt Q9UKV8 1-859, A367P;S387D;S824A;S828D;S831D;S834A); test: as above; settings: protein: recombinant; tags: His6 (N-terminal, pFastBac HTA)
Outline: as §1

AGO2 A367P, sequence (Q9UKV8 whole entry A367P/S387D/S824A/S828D/S831D/S834A): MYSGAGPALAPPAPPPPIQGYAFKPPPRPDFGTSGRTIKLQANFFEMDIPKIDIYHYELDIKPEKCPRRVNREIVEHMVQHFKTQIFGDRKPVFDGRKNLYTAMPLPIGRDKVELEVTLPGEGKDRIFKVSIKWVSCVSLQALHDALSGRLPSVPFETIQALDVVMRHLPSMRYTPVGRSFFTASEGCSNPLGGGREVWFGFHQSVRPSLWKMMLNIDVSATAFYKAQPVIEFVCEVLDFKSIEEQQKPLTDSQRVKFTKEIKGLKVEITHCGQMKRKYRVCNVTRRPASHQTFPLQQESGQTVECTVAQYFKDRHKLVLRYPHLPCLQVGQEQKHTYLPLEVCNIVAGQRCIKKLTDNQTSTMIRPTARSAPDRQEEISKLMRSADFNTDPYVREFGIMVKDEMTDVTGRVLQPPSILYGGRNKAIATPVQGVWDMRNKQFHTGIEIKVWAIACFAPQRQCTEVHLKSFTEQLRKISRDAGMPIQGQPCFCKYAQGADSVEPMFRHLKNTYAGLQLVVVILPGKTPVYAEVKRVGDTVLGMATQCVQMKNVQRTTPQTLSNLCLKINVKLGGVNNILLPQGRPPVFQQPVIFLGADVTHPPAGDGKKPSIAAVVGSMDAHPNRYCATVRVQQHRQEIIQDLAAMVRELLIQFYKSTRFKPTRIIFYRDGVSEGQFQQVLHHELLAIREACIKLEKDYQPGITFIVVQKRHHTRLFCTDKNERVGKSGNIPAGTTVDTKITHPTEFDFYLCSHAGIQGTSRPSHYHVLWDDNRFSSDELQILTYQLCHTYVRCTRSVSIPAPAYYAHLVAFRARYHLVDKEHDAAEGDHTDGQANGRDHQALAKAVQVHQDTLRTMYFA

Binder | binding signal
B1 | 0.255 fold enrichment over input
B2 | 0.259 fold enrichment over input
B3 | 0.475 fold enrichment over input
B4 | 0.21 fold enrichment over input
B5 | 2.69 fold enrichment over input
B6 | 0.249 fold enrichment over input
B7 | 0.227 fold enrichment over input
B8 | 0.215 fold enrichment over input
B9 | 0.194 fold enrichment over input
B10 | 4.35 fold enrichment over input
B11 | 0.307 fold enrichment over input
B12 | 0.233 fold enrichment over input
B13 | 0.22 fold enrichment over input
B14 | 0.209 fold enrichment over input
B15 | 0.44 fold enrichment over input
B16 | 0.217 fold enrichment over input
B17 | 0.333 fold enrichment over input
B18 | 0.192 fold enrichment over input
B19 | 0.399 fold enrichment over input

target: AGO2 T357M (Homo sapiens, UniProt Q9UKV8 1-859, T357M;S387D;S824A;S828D;S831D;S834A); test: as above; settings: protein: recombinant; tags: His6 (N-terminal, pFastBac HTA)
Outline: as §1

AGO2 T357M, sequence (Q9UKV8 whole entry T357M/S387D/S824A/S828D/S831D/S834A): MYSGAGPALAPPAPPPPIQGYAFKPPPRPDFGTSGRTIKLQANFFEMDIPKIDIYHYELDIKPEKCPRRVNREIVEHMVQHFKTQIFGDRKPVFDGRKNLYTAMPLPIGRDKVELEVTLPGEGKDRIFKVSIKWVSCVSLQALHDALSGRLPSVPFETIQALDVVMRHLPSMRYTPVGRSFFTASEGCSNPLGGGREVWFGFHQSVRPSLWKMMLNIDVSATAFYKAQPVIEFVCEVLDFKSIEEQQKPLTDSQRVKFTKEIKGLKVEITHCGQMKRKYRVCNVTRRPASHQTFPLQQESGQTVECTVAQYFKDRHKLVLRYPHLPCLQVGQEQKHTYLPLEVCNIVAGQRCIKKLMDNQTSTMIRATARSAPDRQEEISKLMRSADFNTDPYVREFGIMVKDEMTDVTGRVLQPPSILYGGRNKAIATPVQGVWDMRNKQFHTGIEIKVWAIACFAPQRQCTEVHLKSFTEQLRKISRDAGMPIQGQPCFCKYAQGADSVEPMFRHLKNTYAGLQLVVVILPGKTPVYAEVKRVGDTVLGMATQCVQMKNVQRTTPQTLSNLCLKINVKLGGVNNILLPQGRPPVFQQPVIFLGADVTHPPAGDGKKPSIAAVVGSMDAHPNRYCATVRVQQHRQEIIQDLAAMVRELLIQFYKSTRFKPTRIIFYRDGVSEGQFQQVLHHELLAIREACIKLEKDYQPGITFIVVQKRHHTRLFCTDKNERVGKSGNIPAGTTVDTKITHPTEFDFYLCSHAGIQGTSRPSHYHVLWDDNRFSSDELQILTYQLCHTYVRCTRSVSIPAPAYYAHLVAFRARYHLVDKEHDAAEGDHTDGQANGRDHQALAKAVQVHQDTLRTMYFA

Binder | binding signal
B1 | 0.637 fold enrichment over input
B2 | 0.517 fold enrichment over input
B3 | 0.721 fold enrichment over input
B4 | 0.634 fold enrichment over input
B5 | 1.03 fold enrichment over input
B6 | 0.602 fold enrichment over input
B7 | 0.632 fold enrichment over input
B8 | 0.751 fold enrichment over input
B9 | 0.763 fold enrichment over input
B10 | 0.905 fold enrichment over input
B11 | 0.657 fold enrichment over input
B12 | 0.741 fold enrichment over input
B13 | 0.646 fold enrichment over input
B14 | 0.598 fold enrichment over input
B15 | 0.601 fold enrichment over input
B16 | 0.801 fold enrichment over input
B17 | 0.66 fold enrichment over input
B18 | 0.624 fold enrichment over input
B19 | 0.646 fold enrichment over input

target: AGO2 F182del (Homo sapiens, UniProt Q9UKV8 1-859, S387D;S824A;S828D;S831D;S834A;del182-182); test: as above; settings: protein: recombinant; tags: His6 (N-terminal, pFastBac HTA)
Outline: as §1

AGO2 F182del, sequence (Q9UKV8 other isoform, or with tags, fused parts or gaps S387D;S824A;S828D;S831D;S834A;del182-182): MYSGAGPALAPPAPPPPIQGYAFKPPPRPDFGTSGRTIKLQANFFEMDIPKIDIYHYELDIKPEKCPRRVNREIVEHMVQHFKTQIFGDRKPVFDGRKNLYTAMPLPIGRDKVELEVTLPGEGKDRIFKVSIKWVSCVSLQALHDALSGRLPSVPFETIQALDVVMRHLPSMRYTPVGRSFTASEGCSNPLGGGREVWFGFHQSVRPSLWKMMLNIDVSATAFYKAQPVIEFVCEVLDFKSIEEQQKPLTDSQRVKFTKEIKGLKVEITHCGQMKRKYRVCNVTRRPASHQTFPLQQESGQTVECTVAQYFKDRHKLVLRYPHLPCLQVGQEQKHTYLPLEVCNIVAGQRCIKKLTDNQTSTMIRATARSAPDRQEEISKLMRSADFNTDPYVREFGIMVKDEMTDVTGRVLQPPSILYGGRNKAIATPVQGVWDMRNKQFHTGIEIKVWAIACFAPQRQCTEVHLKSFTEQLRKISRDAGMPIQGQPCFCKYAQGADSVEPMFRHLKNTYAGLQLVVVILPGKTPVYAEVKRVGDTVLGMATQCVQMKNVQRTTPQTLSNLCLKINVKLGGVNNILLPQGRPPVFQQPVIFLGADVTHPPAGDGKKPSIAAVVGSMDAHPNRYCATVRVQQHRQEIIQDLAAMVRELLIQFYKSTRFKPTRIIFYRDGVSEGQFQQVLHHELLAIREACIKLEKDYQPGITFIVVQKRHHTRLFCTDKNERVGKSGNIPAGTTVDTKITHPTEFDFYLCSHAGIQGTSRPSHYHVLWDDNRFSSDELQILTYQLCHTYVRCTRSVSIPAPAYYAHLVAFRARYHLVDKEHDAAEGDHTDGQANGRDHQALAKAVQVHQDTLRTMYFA

Binder | binding signal
B1 | 0.446 fold enrichment over input
B2 | 0.82 fold enrichment over input
B3 | 1.89 fold enrichment over input
B4 | 0.203 fold enrichment over input
B5 | 6.7 fold enrichment over input
B6 | 0.268 fold enrichment over input
B7 | 0.326 fold enrichment over input
B8 | 0.169 fold enrichment over input
B10 | 7.66 fold enrichment over input
B11 | 0.717 fold enrichment over input
B12 | 0.304 fold enrichment over input
B13 | 0.372 fold enrichment over input
B14 | 0.359 fold enrichment over input
B15 | 1.57 fold enrichment over input
B17 | 0.976 fold enrichment over input
B19 | 0.57 fold enrichment over input
